TDP1 cell CPT = DT40-hTDP1 cell growth loss with CPT. chicken DT40 Tdp1-/-;hTDP1 cells + 20 nM CPT, ATP luminescence, 48 h. Potency, µM (titrated, usually from 46.2 µM), inactives show at the highest dose activity change, negative = growth inhibition, usual class: inhibitors. 420,000 tested, 12% active. AID 686979; also: potency is read from the fitted curve at half-maximal effect; nearly all actives have a fitted effect of over 55% in size
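Chicken DT40 Tdp1-/- cells stably complemented with human TDP1 were seeded at 400 cells/well in medium containing 20 nM camptothecin, exposed to pin-transferred compounds, and grown at 37 °C for at least 48 hr. Viability was read as ATP luminescence.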
IL-1B inflam inh = blocks inflammasome-driven IL-1 beta release. THP-1 LPS/ATP IL-1B secretion, AlphaLISA, 16 h; hits give low values. activity change, % at 57.5 µM. 360,000 tested, 4.7% active. AID 743279; in the data active = activity change below about -50%; inconclusive = mostly about -30% to -49%
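THP-1 cells pretreated 1 hr with compounds (up to 57.5 uM final), then stimulated with LPS (250 ng/mL final) plus ATP (1.25 mM final); secreted IL-1B measured by AlphaLISA after 16 hr, decreased signal indicating inhibition.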
HT1080-NT tox = kills 2HG-producing HT-1080-NT fibrosarcoma cells; Potency, µM (highest dose often 46.1 µM), inactives show at the top dose activity, negative = less viability, hits mostly cytotoxic; 360,000 tested, 1.6% active; HT-1080-NT fibrosarcoma viability, CellTiter-Glo ATP luminescence, 48 h;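 also: NT is the 2HG producing partner of a matched IDH1 knockdown line; potency is read from the fitted curve at half-maximal effect; 0% = DMSO-treated cells and -100% = media-only wells without cells; nearly all actives have a fitted effect of over 55% in size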
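HT-1080-NT fibrosarcoma cells (2HG-overproducing), 750 cells/well in RPMI with 5% FBS, dosed after 2 h and incubated 48 h at 37C. CellTiter-Glo luminescence normalized to DMSO and no-cell wells; concentration-response curves fitted and classed.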
TDP1 cell noCPT = qHTS for Inhibitors of human tyrosyl-DNA phosphodiesterase 1 (TDP1): qHTS in cells in absence of CPT; Potency, µM (highest dose often 46.2 µM), for inactives: top-dose activity change, negative = growth inhibition, actives largely listed as inhibitors; DT40 Tdp1-/- hTDP1 cells, no CPT, ATP luminescence, 48 h; 420,000 tested, 15% active; AID 686978, 2013; also: potency is read from the fitted curve at half-maximal effect; nearly all actives have a fitted effect of over 55% in size
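Compound effects on proliferation are scored in DT40 Tdp1-/-;hTDP1 cells in the absence of CPT. ATP levels (CellTiter-Glo luminescence) are recorded after a ≥48 hr, 37 °C incubation.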
HT1080 IDH1KD tx = toxicity to HT-1080 IDH1 knockdown cells (counter line). HT-1080 IDH1 knockdown viability, ATP luminescence, 48 h. Potency, µM (doses to about 46.1 µM), for inactives: at the top dose activity, negative = toxicity, hits mostly cytotoxic. 360,000 tested, 2% active;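 also: potency is read from the fitted curve at half-maximal effect; 0% = DMSO wells and -100% = cell-free medium wells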
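Cytotoxicity counter-line: IDH1KD HT-1080, 48 h, CellTiter-Glo. Curves classed by r2, magnitude and activity.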
* = called active by the depositor; ? = inconclusive; . = no result shown; [ ] = dose if it differs, or a comment. In the library only some 19% were active in any assay of this set; here they are far more common. Unless noted, calls follow the shape of the dose curve; as a rule, active = well fitted curve in the direction sought with a large enough effect; inconclusive = small, poorly fitted or top-dose-only effect, or another doubt; inactive = no such curve, though single readings can be large; an effect the other way counts as inactive or inconclusive. Unless noted, % is scaled to controls: 0 for no effect and ±100 for the full control effect.

SMILES	TDP1 cell CPT	IL-1B inflam inh	HT1080-NT tox	TDP1 cell noCPT	HT1080 IDH1KD tx
COc1ccc(N2C(=S)N=C(Nc3cccc(C)c3)C23CCCCC3)cc1	6.5µM*	-7	-4%	-26%	-10%
COc1c(Cl)cc(Cl)cc1/C=N/NC(=O)c1nnn(-c2nonc2N)c1CN1CCC(C)CC1	15µM*	-17	10%	?	-1%
Cc1cc(NC(=O)c2cccc(Br)c2)n[nH]1	1%	-2	2%	-11%	2%
COc1ccc(NS(=O)(=O)c2ccc(/C=C/C(=O)O)cc2)cc1S(=O)(=O)N1CCOCC1	9%	13	19%	9%	7%
COc1ccc(-c2nc(=S)[nH][nH]2)cc1OC	-13%	3	17%	-6%	13%
CC1Cc2ccccc2N1C(=O)CN(C)CC(=O)Nc1ccc(OC(F)(F)F)cc1 (stereo not given)	15µM*	-9	-20%	?	-5%
COc1ccc(S(=O)(=O)NC(=O)C2(C)CCN2C(=O)c2cccc(F)c2)cc1 (stereo not given)	3%	-2	7%	7%	?
COc1cc2nc(C3CCC3)nc(N3CCN(c4ccccc4OC)CC3)c2cc1OC	16µM*	-25	-17%	16µM*	-20%
NC(=O)CSc1nc(-c2ccccc2)nc2c1CCCC2	-1%	-2	14%	-3%	14%
Cc1ccc2nc(-c3ccc(F)cc3)c(Cc3ccccc3C(F)(F)F)n2c1	?	14	?	?	?
CC(C)C1Oc2ccccc2N(CC(=O)N(Cc2ccccn2)CC2CCCO2)C1=O (stereo not given)	-26%	-6	7%	?	-1%
Cc1oc(-c2ccccc2NC(=O)C2CCCO2)nc1CNC(=O)c1cc(Cl)ccc1F (stereo not given)	10%[9.04 µM]	.	.	-11%	.
COc1ccc(NC(=O)CN(C)C(=O)/C=C/c2ccc(S(=O)(=O)N3CCCCCC3)cc2)cc1	?	-16	-6%	18µM*	?
O=C(c1cc(-c2ccncc2)nc2ccc(Br)cc12)N1CCN(Cc2ccc3c(c2)OCO3)CC1	?	-63*	1%	23µM*	4%
Cc1ccc(S(=O)(=O)n2nc(-c3ccco3)nc2N)cc1	13%	22	-1%	7%	-13%
CN(C)S(=O)(=O)n1cc(/C=C(\NC(=O)c2ccccc2Cl)C(=O)NCCCn2ccnc2)c2ccccc21	18µM*	-24	-29%	29µM*	-30%
CCOC(=O)c1c(C)n(-c2ccccc2)c2ccc(OC(=O)c3cc(OC)cc(OC)c3)cc12	?	.	.	21µM*	.
COc1ccc(CC(=O)N(CC2CCCO2)c2nc3ccccc3s2)cc1 (stereo not given)	?	9	-2%	13µM*	-1%
CCCCN(C(=O)CCC(=O)Nc1cc(C)on1)C(C(=O)NC1CCCC1)c1ccc(F)cc1 (stereo not given)	-107%	-77*	-15%	-98%	-20%
COc1ccc(NC(C)=O)cc1S(=O)(=O)Nc1ccccc1C(=O)NCCc1ccccc1	-9%	10	21%	1%	-2%
CC1CCC(NC(=O)Cn2cnc3sccc3c2=O)CC1 (stereo not given)	-9%	1	6%[9.24 µM]	11%	9%
Oc1ccc(C[C@H]2CNC(=S)N2CC2CCCN2C[C@H](Cc2ccc(O)cc2)N2C[C@H](Cc3ccccc3)N(CC3CCCCC3)C2=S)cc1 (stereo not given in full)	16µM*	-72*	-25%	16µM*	-27%
c1ccc(CSc2ncn(-c3ccccc3)n2)cc1	8%	-28	3%	-4%	-2%
COc1ccc(-n2c(=O)c(-c3cccs3)nc3cnc(Oc4ccccc4)nc32)cc1	2%	.	.	-16%	.
CC(=O)N(C)c1nc(N)n(-c2ccccc2)n1	-12%	8	8%	-1%	4%
SMILES	TDP1 cell CPT	IL-1B inflam inh	HT1080-NT tox	TDP1 cell noCPT	HT1080 IDH1KD tx
CS(=O)(=O)Cc1ccc(C(=O)N(CCc2ccccc2)Cc2ccccc2)cc1	?	-26	19%	?	0%
Cc1cc(C)c(C(N)=O)c(Nc2ccc3c(c2)OCCO3)n1	?	-16	10%	7.3µM*	6%
C=CCN(c1ccc(C(=O)N2CCN(c3ccc(F)cc3)CC2)cc1)S(C)(=O)=O	-19%	-12	-2%	?	-2%
CCOc1ccc(NC(=O)CN(C)C(=O)CCCOc2ccc(Cl)c(C)c2)cc1OCC	15µM*	-16	-4%	23µM*	-4%
CN(C(=O)c1cc(-c2ccc3c(c2)OCO3)on1)c1ccccc1	12%	15	-23%	3%	-16%
COc1ccc(OC)c(NC(=O)COC(=O)CCCN2C(=O)c3ccccc3C2=O)c1	-6%	21	7%	2%	15%
c1ccc(CNc2ncnc3ccc(-c4cccnc4)cc23)cc1	15µM*	.	.	16µM*	.
CCc1ccccc1S(=O)(=O)Cc1ccc(C(=O)N2CCN(c3ccccc3OC)CC2)o1	8.2µM*	6	?	13µM*	-27%
COc1ccc(OC)c(CN2C(=O)c3ccccc3C2c2nnnn2C2CCCC2)c1 (stereo not given)	?	35	1%	16µM*	16%
O=C(c1cccnc1)N1N=C(C2CCCCC2)CC1(O)C(F)(F)F (stereo not given)	6.5µM*	-8	4%	8.2µM*	7%
CCc1ccc(CN(Cc2ccco2)c2cnc(S(C)(=O)=O)nc2C(=O)Nc2c(C)cccc2C)cc1	16µM*	.	.	18µM*	.
CCOC(=O)c1c(C)[nH]c(C)c1S(=O)(=O)NCC(=O)Nc1ccc(CC)cc1	-27%	.	.	-20%	.
Cc1ccc2cc3c(nc2c1)OCC3	-13%	-16	?	-5%	29%
C[n+]1ccc(/C=C/c2c[nH]c3ccc(F)cc23)cc1	1.6µM*	31	-16%	0.82µM*	?
COc1ccc(-n2c(SCC(=O)NCC3CCCO3)nc3c(c2=O)SC(C)C3)cc1 (stereo not given)	-4%	-7	1%	2%	-19%
Cc1cccc(O)c1C	2%	-3	0%	-6%	?
CCc1cccc(-n2c(=O)c3cccnc3n2CC(=O)Nc2c(C)cc(C)cc2C)c1	?	.	.	23µM*	.

High-throughput results as filed in PubChem BioAssay.
